Screening results from PubChem BioAssay.
M1 antag = human CHRM1 antagonism; P11229; CHO-K1 hM1, Fluo-8 calcium fluorescence, ACh EC80 antagonist; inhibition, % at 3 µM; actives 1.3% (n = 360,000);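 active = percent inhibition above its own plate's cutoff, namely the mean of that plate's compound wells plus 3 SD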;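 note: peak over basal fluorescence ratio during 140 s after agonist addition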
Target sequence (P11229 whole entry, looked up): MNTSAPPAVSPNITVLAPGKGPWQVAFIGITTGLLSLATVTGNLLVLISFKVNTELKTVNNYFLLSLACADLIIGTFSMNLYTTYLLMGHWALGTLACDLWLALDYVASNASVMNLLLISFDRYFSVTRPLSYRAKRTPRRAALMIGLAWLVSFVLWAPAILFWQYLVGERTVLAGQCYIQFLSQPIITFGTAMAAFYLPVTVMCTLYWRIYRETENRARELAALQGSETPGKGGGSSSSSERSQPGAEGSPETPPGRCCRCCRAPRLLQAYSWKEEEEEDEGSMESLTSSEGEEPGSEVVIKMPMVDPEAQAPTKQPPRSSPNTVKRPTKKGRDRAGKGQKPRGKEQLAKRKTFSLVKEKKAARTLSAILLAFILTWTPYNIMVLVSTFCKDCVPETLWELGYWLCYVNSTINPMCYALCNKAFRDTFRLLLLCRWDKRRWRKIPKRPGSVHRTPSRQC
CHRM1 agonist = activates human CHRM1 receptor. CHO-K1 hM1, Fluo-8 calcium fluorescence, agonist mode; 0% DMSO, 100% acetylcholine EC100. activation, % at 3 µM. actives 0.33% (n = 360,000);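 active = activation above the run's mean compound activation plus 3 SD, cut at about 16% in these data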;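 note: peak over basal fluorescence ratio within a 140 s kinetic read after compound addition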
CHO-K1 Ca PAM = counter-screen for M1 PAMs: effect in parental CHO-K1 cells. ATP EC20, Fluo-8 calcium fluorescence; 0% at ATP EC20, 100% at ATP max. activation, % at 3 µM. actives 0.02% (n = 360,000). AID 602247;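 active = activation above the run cutoff, the mean activation of all test compounds plus 3 SD, cut at about 40% in these data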;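 note: peak over basal fluorescence ratio in a 140 s read after ATP addition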
CHO-K1 Ca antag = nonselective inhibitor or artifact in parental CHO-K1 cells | inhibition, % at 3 µM | actives 0.6% (n = 360,000) | AID 602250 | ATP-induced calcium, Fluo-8 fluorescence;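 active = inhibition above a per-plate cutoff, the plate's mean sample inhibition plus 3 SD, cut at about 24% in these data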
CHRM1 PAM = positive allosteric modulators of human M1 muscarinic receptor | P11229 | AID 588819 | CHO-K1 hM1, Fluo-8 calcium fluorescence, ACh EC20; 0% = ACh EC20, 100% = maximal ACh | activation, % at 3 µM | actives 0.088% (n = 360,000); in the data active = activation above about 19%, passing the limit was not always enough
M1 ag parental = nonselective activator or artifact in parental CHO-K1 cells; Fluo-8 calcium fluorescence; scaled to maximal ATP response, vehicle zero; activation, % at 3 µM; actives 0.48% (n = 360,000); in the data active = activation above about 15%;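 note: untransfected CHO-K1 host cells lacking M1 receptor as counterscreen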
Hits are given with their value; . = inactive; / = no result shown. Only some compounds are listed: those with a hit (about 2.4% of all), similar ones and a draw of the others.

SMILES | M1 antag | CHRM1 agonist | CHO-K1 Ca PAM | CHO-K1 Ca antag | CHRM1 PAM | M1 ag parental
CN(c1ccccc1)S(=O)(=O)c1cccc(NC(=O)CN2CCCc3ccccc32)c1 | . | . | . | . | . | 15
O=c1[nH]cnc2c1C1(CCCC1)Cc1ccccc1-2 | . | . | . | 43.6 | . | .
N#C/C(=C/c1cccc(O)c1)C(=O)NCc1ccc(Cl)cc1 | 28 | 17 | . | . | . | .
CCOc1ccc(NS(=O)(=O)c2ccc(C(=O)N3CC(C)OC(C)C3)cc2)cc1 (stereo not drawn) | 34 | 55 | . | . | . | 41
COc1ccc(CCn2c(N)cc(=O)[nH]c2=O)cc1OC | 28 | . | . | . | . | .
CN(C)C(CNc1ncnc2sc3c(c12)CCCCC3)c1ccco1 (stereo not drawn) | . | . | . | . | . | .
Cc1ccc(NC(=O)COc2ccc(N(C)C(=O)C(C)(C)C)cc2)cc1S(=O)(=O)N1CCCCC1 | 53 | . | . | 29 | . | 16
CCOC(=O)C1CCCN(C(=S)Nc2ccc(Nc3ccccc3)cc2)C1 (stereo not drawn) | 80 | 78 | . | . | . | .
O=C(NC1CCCCC1)c1ccc2[nH]c(=O)c(=O)[nH]c2c1 | . | . | . | . | . | .
CC(C)C(NC(=O)c1ccc(C(C)(C)C)cc1)C(=O)NCc1ccccn1 (stereo not drawn) | 55 | . | . | . | . | .
CC(/C=N/NC(=O)Cn1cnc2ccccc21)=C\c1ccccc1 | . | . | . | 27 | . | .
O=C1C(=NO)CC(c2ccccc2)N1c1ccccc1 (stereo not drawn) | . | . | . | . | . | .
CCOC(=O)c1ccc(NC(=O)CSc2nc3cccnc3n2C)cc1 | . | . | . | 34 | . | .
CN(C)C(CNC(=O)c1ccc(NC(=O)CC#N)cc1)c1ccccc1 (stereo not drawn) | 30 | . | . | . | . | .
COCCNC(=O)c1ccc2c(=O)n(CCCN3CCCC3=O)c(=S)[nH]c2c1 | . | . | . | . | . | .
CC(=O)c1c(C)[nH]c(C(=O)OCCCCN2C(=O)c3ccccc3C2=O)c1C | 39.6 | . | . | 33.2 | . | .
CC(C)(C)C(=O)N1CCN(c2ccnc3cc(Cl)ccc23)CC1 | . | . | . | . | . | .
CCCCN(C=O)c1c(CC)nc2ccc(C(=O)NCCOc3ccc(OC)cc3)cn12 | . | . | . | . | . | .
CS(=O)(=O)N1CCN(CC2CC3C=CC2C3)CC1 (stereo not drawn) | . | 45 | . | . | . | .
CCCC1OC(c2cc3c(cc2Cl)OCO3)OCC1CC (stereo not drawn) | . | . | . | . | . | .
O=C1C(NS(=O)(=O)c2cccs2)=C(N2CCN(Cc3ccccc3)CC2)C(=O)c2ccccc21 | 30.6 | . | . | . | . | .
O=C(CN(C(=O)CCC(=O)Nc1nccs1)c1ccccc1F)NCc1ccccc1 | . | . | . | . | . | .
COC(=O)[C@@]1(C(C)C)N=C(c2cc(OC)c(OC)c(OC)c2)[C@]2(O1)C(=O)N(Cc1ccc(OC)cc1)c1ccc(Br)cc12 | / | / | . | . | / | .
COc1ccc(C2=NN(C(=O)CCC(=O)O)C(c3ccccc3)C2)cc1 (stereo not drawn) | . | . | . | . | . | .
CSc1ncccc1C(=O)Nc1cccc(S(=O)(=O)N(C)c2ccccc2)c1 | . | . | . | . | . | .
SMILES | M1 antag | CHRM1 agonist | CHO-K1 Ca PAM | CHO-K1 Ca antag | CHRM1 PAM | M1 ag parental
CCn1c2ccccc2c2cc(NC(=O)COC(=O)c3cc(Cl)c(N)cc3OC)ccc21 | . | . | . | . | . | .
O=C1NC[C@H](CCCCN2C[C@H](Cc3ccccc3)N(CC3CCCCC3)C(=O)C2=O)N(CCc2ccccc2)C1=O | / | / | . | . | / | .
O=C(NNC(=O)c1n[nH]c2ccccc12)c1ccccc1 | . | . | . | . | . | .
CN(C)c1nc(Nc2ccc(Cl)cc2)nc(OCC#N)n1 | . | . | . | 27 | . | .
O=C(N/N=C/c1ccc(OC2CSC2)cc1)c1ccccc1 | . | 32.3 | . | . | . | .
CC1=CC=CC2=NC(=O)CC(C)(C(=O)N(CC(=O)NC3CCCC3)c3ccc(F)cc3)N12 (stereo not drawn) | . | . | . | . | . | .
OC[C@@H]1CN(Cc2cccnc2)C[C@H](n2cnc3c(N4CCCC4)ncnc32)O1 | . | . | . | . | . | .
COC(=O)C1=C(C)Nc2ncnn2C1c1ccc(OC(=O)c2ccccc2)cc1 (stereo not drawn) | . | . | . | . | . | .
COc1cccc(NC(=O)Nc2ccc(C(C)(C)C)cc2)c1 | 26 | . | . | 46 | . | 19
CCC(C)N(C(=O)CSc1nc2ccc(OC)cc2[nH]1)C1CCS(=O)(=O)C1 (stereo not drawn) | . | . | . | . | . | .
CN(CC(=O)Nc1ccccc1Br)C(=O)CNC(=O)c1cccs1 | 34 | . | . | . | . | .
COc1ccc(/C=C2\CN(Cc3ccccc3)C/C(=C\c3ccc(OC)cc3OC)C2=O)c(OC)c1 | 29 | . | . | . | . | .
Cc1ccccc1COC(=O)CCCC1=NS(=O)(=O)c2ccccc2N1 | . | 23 | . | . | . | .
CCOC(=O)C1CCCN(CCc2ccccc2)C1 (stereo not drawn) | 49 | 18 | . | . | . | .
O=C(CSc1n[nH]c(-c2ccccc2)n1)N1CCOCC1 | . | . | . | . | . | .
Cc1ccccc1NC(=O)NC(C)(C)CC(C)(C)C | . | . | . | . | . | 19
CCOC(=O)c1ccc(NC(=S)N2CCSC2c2ccc(Br)cc2)cc1 (stereo not drawn) | 33.5 | 33.7 | . | . | . | .
CCOC(=O)N1CCN(C(=O)c2ccc3c(c2)NC(=O)/C(=C\c2ccc(OC)c(OC)c2)S3)CC1 | 51.5 | . | . | . | . | .
CS(=O)(=O)Nc1ccc(C(=O)NCc2ccccn2)cc1 | . | . | . | . | . | .
C=CCc1cccc(/C=N/NC(=O)c2ccccc2Br)c1O | . | . | 44 | . | . | .
O=C(C[C@H]1C/C=C\CC[C@H](Cc2ccc(F)cc2)C(=O)O[C@@H](c2ccccc2)CNC1=O)N[C@@H](CO)Cc1ccccc1 | . | . | . | . | . | .
CCCC(C)c1nnc(NC(=O)C2CCCO2)s1 (stereo not drawn) | 55.1 | . | . | . | . | .
O=C(C[C@H]1C/C=C\CC[C@H](Cc2ccc(F)cc2)C(=O)O[C@@H](c2ccccc2)CNC1=O)N[C@H](CO)Cc1ccccc1 | . | 36 | . | . | . | .
Cn1nnnc1SCC(=O)N1c2ccccc2Sc2ccc(Cl)cc21 | 29.7 | . | . | . | . | .
